Our source for the binding signal values is paper PMC7862700, “An all-to-all approach to the identification of sequence-specific readers for epigenetic DNA modifications on cytosine”.

Holding throughout (assay): DAPPL (digital affinity profiling via proximity ligation, sequencing); 10 mM Tris-HCl pH 7.5, 50 mM NaCl, 1 mM DTT, 4% glycerol, room temperature, 30 min; GST-TFs on glutathione beads, 16-mer random dsDNA library, 0.1% formaldehyde crosslink after washing; high values mean tight binding
Settings in all cases: protein: recombinant; tags: N-terminal GST; dsDNA, one strand shown

Test [1] deals with T1, ERF (Homo sapiens, UniProt P50548 1-548).
T1 sequence: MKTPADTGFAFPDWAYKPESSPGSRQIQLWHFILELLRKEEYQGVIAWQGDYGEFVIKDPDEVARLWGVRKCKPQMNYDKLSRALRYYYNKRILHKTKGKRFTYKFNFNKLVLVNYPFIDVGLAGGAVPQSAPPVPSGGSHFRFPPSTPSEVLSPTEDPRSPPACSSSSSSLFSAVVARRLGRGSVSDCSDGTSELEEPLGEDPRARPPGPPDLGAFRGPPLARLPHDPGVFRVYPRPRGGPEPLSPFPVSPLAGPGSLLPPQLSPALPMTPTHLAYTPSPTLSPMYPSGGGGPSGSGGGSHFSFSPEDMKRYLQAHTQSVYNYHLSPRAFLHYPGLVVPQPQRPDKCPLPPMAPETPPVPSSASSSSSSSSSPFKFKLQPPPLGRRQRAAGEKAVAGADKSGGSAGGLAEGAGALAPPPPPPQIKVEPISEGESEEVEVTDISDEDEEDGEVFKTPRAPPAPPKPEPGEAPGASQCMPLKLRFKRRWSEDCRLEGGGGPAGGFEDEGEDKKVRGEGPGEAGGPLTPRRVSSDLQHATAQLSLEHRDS
In short, it runs like this: (§1)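 Each value of binding signal is a hexamer's read frequency for a factor divided by the same hexamer's frequency in the tag-only sample. Barcoded, bead-captured GST fusions of human transcription factors made in yeast were pooled with that sample and incubated with 200 nmole of a random double-stranded 16-mer DNA library in Tris/NaCl/DTT/glycerol buffer at room temperature for 30 min. Washing, 0.1% formaldehyde crosslinking, proximity ligation, PCR and Illumina NextSeq500 sequencing followed.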

For test [2], the target named is T2, ETV3L (Homo sapiens, UniProt Q6ZN32 1-361).
T2 sequence: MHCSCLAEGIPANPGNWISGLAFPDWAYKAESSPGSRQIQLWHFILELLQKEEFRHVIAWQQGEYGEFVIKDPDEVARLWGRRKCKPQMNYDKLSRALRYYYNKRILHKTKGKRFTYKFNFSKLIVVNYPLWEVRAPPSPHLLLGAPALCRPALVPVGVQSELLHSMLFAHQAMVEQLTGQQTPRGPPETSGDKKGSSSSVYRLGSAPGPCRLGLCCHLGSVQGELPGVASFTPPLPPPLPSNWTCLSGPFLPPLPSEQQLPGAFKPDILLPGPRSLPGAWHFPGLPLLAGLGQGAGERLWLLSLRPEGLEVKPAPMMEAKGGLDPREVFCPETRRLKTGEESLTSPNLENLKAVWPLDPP
Summed up:
as §1

Test [3] has as its target T3, ETS2 (Homo sapiens, UniProt P15036 1-469).
T3 sequence: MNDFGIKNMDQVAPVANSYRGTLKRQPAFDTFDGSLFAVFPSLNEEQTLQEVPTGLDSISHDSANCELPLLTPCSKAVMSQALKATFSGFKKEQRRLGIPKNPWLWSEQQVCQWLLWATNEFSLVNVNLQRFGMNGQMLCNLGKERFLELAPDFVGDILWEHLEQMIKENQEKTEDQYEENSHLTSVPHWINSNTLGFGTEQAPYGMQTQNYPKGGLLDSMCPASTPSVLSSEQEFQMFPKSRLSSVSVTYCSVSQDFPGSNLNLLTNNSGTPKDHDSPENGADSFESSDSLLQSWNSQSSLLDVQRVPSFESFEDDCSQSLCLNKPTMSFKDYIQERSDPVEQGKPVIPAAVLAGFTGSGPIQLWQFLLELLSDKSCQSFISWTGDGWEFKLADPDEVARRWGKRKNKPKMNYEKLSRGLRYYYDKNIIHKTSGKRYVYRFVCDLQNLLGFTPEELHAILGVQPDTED
Summed up:
as §1

Test [4] addresses T4, SPDEF (Homo sapiens, UniProt O95238 1-335).
T4 sequence: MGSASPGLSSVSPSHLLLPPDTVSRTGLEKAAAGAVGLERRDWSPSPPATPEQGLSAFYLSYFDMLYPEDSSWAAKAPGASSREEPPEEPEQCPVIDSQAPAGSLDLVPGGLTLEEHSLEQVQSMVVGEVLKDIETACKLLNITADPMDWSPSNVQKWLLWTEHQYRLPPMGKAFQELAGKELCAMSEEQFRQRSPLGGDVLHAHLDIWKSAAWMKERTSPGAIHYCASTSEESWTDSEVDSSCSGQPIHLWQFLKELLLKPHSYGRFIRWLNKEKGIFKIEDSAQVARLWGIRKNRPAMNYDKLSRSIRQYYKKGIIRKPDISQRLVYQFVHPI
In short, it runs like this: as §1

Test [5] addresses T5, ETV7 (Homo sapiens, UniProt Q9Y603 1-341).
T5 sequence: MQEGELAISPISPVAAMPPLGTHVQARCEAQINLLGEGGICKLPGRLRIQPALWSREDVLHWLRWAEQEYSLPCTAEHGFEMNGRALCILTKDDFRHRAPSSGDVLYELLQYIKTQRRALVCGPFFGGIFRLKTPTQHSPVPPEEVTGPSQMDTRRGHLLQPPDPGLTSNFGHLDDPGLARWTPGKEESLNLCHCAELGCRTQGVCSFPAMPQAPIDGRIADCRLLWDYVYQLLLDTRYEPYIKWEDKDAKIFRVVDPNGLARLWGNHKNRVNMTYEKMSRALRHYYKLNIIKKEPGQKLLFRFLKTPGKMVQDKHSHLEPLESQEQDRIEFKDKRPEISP
Summed up: as §1

Test [6] concerns the target T6, ELF5 (Homo sapiens, UniProt Q9UKW6-2 1-255).
T6 sequence: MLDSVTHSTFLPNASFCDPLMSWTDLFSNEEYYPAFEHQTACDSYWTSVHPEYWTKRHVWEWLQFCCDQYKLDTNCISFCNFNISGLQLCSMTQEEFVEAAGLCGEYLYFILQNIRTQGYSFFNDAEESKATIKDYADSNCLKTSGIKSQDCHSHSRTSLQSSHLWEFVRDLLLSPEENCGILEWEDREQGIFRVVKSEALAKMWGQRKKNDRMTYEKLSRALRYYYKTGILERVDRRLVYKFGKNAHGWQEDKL
In short, it runs like this:
as §1

The target in test [7] is T7, ETV3 (Homo sapiens, UniProt P41162-2 1-143).
T7 sequence: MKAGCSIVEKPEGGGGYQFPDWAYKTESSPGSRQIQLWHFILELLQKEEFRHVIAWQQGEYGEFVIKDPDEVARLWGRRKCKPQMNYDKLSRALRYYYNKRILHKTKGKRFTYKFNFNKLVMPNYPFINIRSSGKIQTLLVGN
In short, it runs like this:
as §1

For test [8], the target named is ETV6 (Homo sapiens, UniProt P41212 1-452). Summed up:
as §1

Chain of ETV6 (P41212 whole entry): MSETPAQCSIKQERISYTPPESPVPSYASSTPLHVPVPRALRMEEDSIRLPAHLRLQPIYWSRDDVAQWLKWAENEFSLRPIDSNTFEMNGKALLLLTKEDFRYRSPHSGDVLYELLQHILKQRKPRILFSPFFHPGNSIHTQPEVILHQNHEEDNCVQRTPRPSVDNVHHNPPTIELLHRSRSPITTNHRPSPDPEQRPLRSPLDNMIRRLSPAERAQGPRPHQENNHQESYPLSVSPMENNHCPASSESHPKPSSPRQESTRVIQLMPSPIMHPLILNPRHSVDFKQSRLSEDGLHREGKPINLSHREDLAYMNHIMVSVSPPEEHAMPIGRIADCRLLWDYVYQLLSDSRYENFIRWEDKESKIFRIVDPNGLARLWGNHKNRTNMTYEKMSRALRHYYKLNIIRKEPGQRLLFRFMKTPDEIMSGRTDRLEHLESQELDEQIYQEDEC

For CCTGAA, the binding signal in test [1] is 1.37 fold enrichment (6-mer frequency, TF over GST control); in test [2] it was 1.35 fold enrichment (6-mer frequency, TF over GST control); in test [3], 1.33 fold enrichment (6-mer frequency, TF over GST control); in test [4] it was 1.48 fold enrichment (6-mer frequency, TF over GST control); in test [5], 1.22 fold enrichment (6-mer frequency, TF over GST control); in test [6], 1.5 fold enrichment (6-mer frequency, TF over GST control). The binding signal was 1.4 fold enrichment (6-mer frequency, TF over GST control) in test [7] and 1.27 fold enrichment (6-mer frequency, TF over GST control) in test [8].

Regarding GTCTTC, the binding signal in test [1] is 1.29 fold enrichment (6-mer frequency, TF over GST control); in test [2], 1.23 fold enrichment (6-mer frequency, TF over GST control); in test [3] it was 1.4 fold enrichment (6-mer frequency, TF over GST control); in test [4], 1.27 fold enrichment (6-mer frequency, TF over GST control); in test [5], 1.14 fold enrichment (6-mer frequency, TF over GST control); in test [6] it was 1.72 fold enrichment (6-mer frequency, TF over GST control). The binding signal in test [7] was 1.4 fold enrichment (6-mer frequency, TF over GST control); in test [8], 1.32 fold enrichment (6-mer frequency, TF over GST control).

AAAGAT: the binding signal was 1.24 fold enrichment (6-mer frequency, TF over GST control) in test [1]; 1.17 fold enrichment (6-mer frequency, TF over GST control) in test [2]; 1.16 fold enrichment (6-mer frequency, TF over GST control) in test [3]; 1.23 fold enrichment (6-mer frequency, TF over GST control) in test [4]; 1.12 fold enrichment (6-mer frequency, TF over GST control) in test [5]; 1.15 fold enrichment (6-mer frequency, TF over GST control) in test [6]. Also, the binding signal in test [7] is 1.28 fold enrichment (6-mer frequency, TF over GST control); in test [8], 1.17 fold enrichment (6-mer frequency, TF over GST control).

With AACATG, the binding signal is 1.21 fold enrichment (6-mer frequency, TF over GST control) in test [1]; 1.17 fold enrichment (6-mer frequency, TF over GST control) in test [2]; 1.14 fold enrichment (6-mer frequency, TF over GST control) in test [3]; 1.11 fold enrichment (6-mer frequency, TF over GST control) in test [4]; 1.05 fold enrichment (6-mer frequency, TF over GST control) in test [5]; 1.15 fold enrichment (6-mer frequency, TF over GST control) in test [6]. Also, the binding signal in test [7] was 1.11 fold enrichment (6-mer frequency, TF over GST control); in test [8] it was 1.25 fold enrichment (6-mer frequency, TF over GST control).

As for AAAAAC, the binding signal in test [1] was 1.22 fold enrichment (6-mer frequency, TF over GST control); in test [2] it was 1.25 fold enrichment (6-mer frequency, TF over GST control); in test [3], 1.29 fold enrichment (6-mer frequency, TF over GST control); in test [4], 1.23 fold enrichment (6-mer frequency, TF over GST control); in test [5], 1.29 fold enrichment (6-mer frequency, TF over GST control); in test [6], 1.3 fold enrichment (6-mer frequency, TF over GST control). The binding signal in test [7] was 1.2 fold enrichment (6-mer frequency, TF over GST control); in test [8] it was 1.26 fold enrichment (6-mer frequency, TF over GST control).

AATAGG: the binding signal in test [1] is 1.21 fold enrichment (6-mer frequency, TF over GST control); in test [2] it was 1.12 fold enrichment (6-mer frequency, TF over GST control); in test [3], 1.16 fold enrichment (6-mer frequency, TF over GST control); in test [4] it was 1.22 fold enrichment (6-mer frequency, TF over GST control); in test [5], 1.27 fold enrichment (6-mer frequency, TF over GST control); in test [6], 1.19 fold enrichment (6-mer frequency, TF over GST control). Also, the binding signal in test [7] was 1.15 fold enrichment (6-mer frequency, TF over GST control); in test [8], 1.27 fold enrichment (6-mer frequency, TF over GST control).

With ATGTGT, the binding signal in test [1] is 1.15 fold enrichment (6-mer frequency, TF over GST control); in test [2] it was 1.1 fold enrichment (6-mer frequency, TF over GST control); in test [3], 1.17 fold enrichment (6-mer frequency, TF over GST control); in test [4], 1.23 fold enrichment (6-mer frequency, TF over GST control); in test [5] it was 1.09 fold enrichment (6-mer frequency, TF over GST control); in test [6] it was 1.04 fold enrichment (6-mer frequency, TF over GST control). The binding signal is 1.01 fold enrichment (6-mer frequency, TF over GST control) in test [7] and 1.12 fold enrichment (6-mer frequency, TF over GST control) in test [8].

ACCCGG: the binding signal is 1.48 fold enrichment (6-mer frequency, TF over GST control) in test [1]; 1.69 fold enrichment (6-mer frequency, TF over GST control) in test [2]; 1.79 fold enrichment (6-mer frequency, TF over GST control) in test [3]; 2.23 fold enrichment (6-mer frequency, TF over GST control) in test [4]; 1.55 fold enrichment (6-mer frequency, TF over GST control) in test [5]; 1.91 fold enrichment (6-mer frequency, TF over GST control) in test [6]. Also, the binding signal in test [7] was 1.82 fold enrichment (6-mer frequency, TF over GST control); in test [8], 1.7 fold enrichment (6-mer frequency, TF over GST control).
